Measured values from PubChem BioAssay AID463117 (University of Pittsburgh Molecular Library Screening Center, 2010).
This is one part of the list. The source made the active and inactive calls.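 How the source made its calls: active means mean protection from necroptosis of at least 50% over duplicate tests; inactive means mean protection below 50%.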

Experiment: inhibitors of zVAD-triggered necroptosis in L929, confirmation, L929 cells, duplicate runs (AID 463117);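 further: 0% = cells with zVAD alone and 100% = vehicle cells without zVAD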
Conditions: L929 zVAD-induced necroptosis rescue, ATP luminescence, 24 h; at 10 µM; hits give high values

In the case of `COC(=O)N1C(c2ccccc2)C1c1ccccc1` (stereo unspecified), the activation (protection from necroptosis) is reported as 91.7% (active).
